Data reported in paper PMC12136788.
Over roughly 24,000 sequences, “enrichment r” has its median near 0.99; the highest 2% begin near 3.7. Only a sample is shown.

B1: chr3:49066234:49066235:-_ENSG00000178035_ENST00000326739|hu_hu|FALSE|FALSE (ssRNA)
RNA: GGGAGUUCUACAGUCCGACGAUCAGAAGUCAGGUCCACCUGGUCUGCAGUGAAGUCGAUGUACCCAGGGAGAAUGAGAAAGUCAUUGUAGGUGAGGCCGUCUCCGCAGUUGAAGAGCUGCUGUGCUGUGAGUCCGUCGUCUGGCAACAGAGGAUUGAGCAUCA
B2: chr8:87366250:87366251:-_ENSMUSG00000003814_ENSMUST00000003912|mus_mus|FALSE|FALSE (ssRNA)
RNA: GGGAGUUCUACAGUCCGACGAUCGAGCAGAUGAAAUCUCAAGCCUAGGGCUUCUCCUCUACACCCCUGUUCCUAGAGUUGGAGGGUAGUGACCAAAAGAUGGAGAAAGGGAGGGACAGAAGGAAAAGAUGUUGAUUCAAAAAUCAACAGAGGAUUGAGCAUCA
B3: chr7:75932113:75932114:+_ENSG00000106211_ENST00000248553|hu_hu|hu_hu_hu_mus_False|28_98 (ssRNA)
RNA: GGGAGUUCUACAGUCCGACGAUCCUGCGACCACUCAUCCGGCAGCCGGGGCACCCCGAAAGCUUGAUCGAAGAGGCGGCUGUGUGCAGGGUACCAGUCCCGGAAUGCCCAGCUGGGCGGGCUCCGCAGCAGCGAGAAGGGCACCAACAGAGGAUUGAGCAUCA
B4: chr4:88367131:88367132:-_ENSMUSG00000070923_ENSMUST00000094993|mus_hu|motif|central (ssRNA)
RNA: GGGAGUUCUACAGUCCGACGAUCUUGGUAAUUGCUAGCUUCCAAAAGCAAAUUCACGCAGGUAUUGUCUGUUCUCAUGAAAUCGGCUGUCUGCACGUAAUUGAUGAGAUCCUGUGGUGUCAUCAGUGGAAAUCGAAUAUUCUUCAACAGAGGAUUGAGCAUCA
B5: chr8:104447970:104447971:+_ENSG00000164934_ENST00000297579|hu_hu|hu_hu_hu_mus_False|48_108 (ssRNA)
RNA: GGGAGUUCUACAGUCCGACGAUCAUAUACCUCCCUGCUUCGGCUCUUGUCCACAGGAAAGAUUCUAAUAGACUUAUCAAAGCUGGCAGACACAAACUCCUUCCCAGUGGGAGAGUAGUCCACAUCAAGUACUGCAGACACGUGCAACAGAGGAUUGAGCAUCA
B6: 31532532_31534450_220_CDS_ENSG00000082213_ENST00000325366|human|control|control (ssRNA)
RNA: GGGAGUUCUACAGUCCGACGAUCGAAAUGUAAAAAACUUACAUUACUGGCAGGAAGAUGCUUUGAGCCUAUGGCCCGGUAUAUAAAGGGUAGAACCUCCUGAUGAUCCUCCACCACCCACACUGGGAGCUUGGGGUAACGCCGCAACAGAGGAUUGAGCAUCA
B7: chr6:117881578:117881579:-_ENSG00000047932_ENST00000052569|hu_hu|motif|central (ssRNA)
RNA: GGGAGUUCUACAGUCCGACGAUCUUUAAUGUAGAAGAUGCCAUCUUUAUUUACAGGCUAAUAAAAAAAUAUUAAACUCAACGGGAUAUAAUACAUUAUCAUAAAUGCAAUAGAUUUGAGGCCAACCAUAAGUGUAAGACUGGACAACAGAGGAUUGAGCAUCA
B8: chr3:144353948:144353949:-_ENSMUSG00000037062_ENSMUST00000163279|mus_hu|FALSE|FALSE (ssRNA)
RNA: GGGAGUUCUACAGUCCGACGAUCACCAAACAACUCUGAAAAUAACCCAUCAAAACAUAAUAUUAAAAUCAUUUGAUUUCUGUUGGAAAACCAGGUAAACAUAGUUUAAAUGCGUUUUUGUCUAUGAAAGCAUUCAGAAAAUUCCAACAGAGGAUUGAGCAUCA
B9: chr7:134094464:134094465:+_ENSMUSG00000030683_ENSMUST00000106335|mus_hu|FALSE|FALSE (ssRNA)
RNA: GGGAGUUCUACAGUCCGACGAUCCUCCGUCUCCGUUUAUCUUUCCCUUUAAUUGUUUUUUUUUUUUUUUUUUUUUUCCUCGUAGGAGUCAGCAAAGAAAGACAAUUUCUCUGCCCCUUGGGAUGGAGGGGCAGAAUUGGGCUACAACAGAGGAUUGAGCAUCA
B10: chr19:3980662:3980663:-_ENSG00000167658_ENST00000309311|hu_mus|FALSE|FALSE (ssRNA)
RNA: GGGAGUUCUACAGUCCGACGAUCGAACACUCUACCAAAGGCAUAGAAGCGGCCUUUGUCAGAGGUUGGCACCAUCUUGGAAAUGUACAUCAUAAGUGGGCCUUUGGGGUCGCAGCUCUUAAUACCCAUGGCGGCCUCAUCGUCCAACAGAGGAUUGAGCAUCA
B11: chr16:45382771:45382772:-_ENSMUSG00000022661_ENSMUST00000163230|mus_mus|motif|central (ssRNA)
RNA: GGGAGUUCUACAGUCCGACGAUCGAGAGUGUUAUUGUGGGCCCAAUGGAUAGGGAGAGCAUGCUUUUGUAAAGAUGUGAACGGCUCACUAAGACUAACAAUAUUGCCUAAGUGCUAUAAAAAUAAGUUAAAUGGACACAUUACCAACAGAGGAUUGAGCAUCA
B12: chr6:44218825:44218826:+_ENSG00000096384_ENST00000371646|hu_hu|FALSE|FALSE (ssRNA)
RNA: GGGAGUUCUACAGUCCGACGAUCGUUGUUCUUUUUCUUCUUGUUCUCAAAAAGGUCAAAGGGAGCCCGACGAGGAAUAAAUAGCAAUGCCCUGAAUUCCAACUGACCUUCUACAGAAAAGUGCUUGACUGCCAAGUGGUCUUCCAACAGAGGAUUGAGCAUCA
B13: chr10:115881139:115881140:-_ENSG00000165813_ENST00000369287|hu_hu|motif|central (ssRNA)
RNA: GGGAGUUCUACAGUCCGACGAUCAUAAAAAUAUUUUCACCAGGGUAGCAUAUAUAACAACAUUUACAUUAUUAAGGAUUCGGUUUUUUUCUUUUACUGAUAAAUCUUGGUUUAAAUUUGCAUGUAACAAUUUUUAGAAAAUAACAACAGAGGAUUGAGCAUCA
B14: chr4:62795864:62795865:+_ENSMUSG00000028358_ENSMUST00000107415|mus_hu|motif|central (ssRNA)
RNA: GGGAGUUCUACAGUCCGACGAUCCAGAGUCUAAAUCAAAUCUGAAGAAACAAAAUGAACCCCCAAACAAGGUAAAAAUUGCGGAAAUGUUAGGGAGAGAAAUUAUUAGGGAGUGGAGACAGUAUCUAUACUUCUCUGAAAAAUCAACAGAGGAUUGAGCAUCA
B15: chr1:44133529:44133530:+_ENSG00000066135_ENST00000372396|hu_hu|FALSE|FALSE (ssRNA)
RNA: GGGAGUUCUACAGUCCGACGAUCAAACUCAGCUGCUUCUGGCGUGGGCAGAGUAUGGUCAAUAACUGUGUUGUCCUUCCCAGCUUUCCAAAGUUUGUACCUUUCUGGCUGGAACUUUCUCACAAACACAUCCAUGGAGAUCUUCAACAGAGGAUUGAGCAUCA
B16: chr7:149068622:149068623:-_ENSMUSG00000025139_ENSMUST00000001950|mus_hu|mus_mus_mus_hu_False|28_108 (ssRNA)
RNA: GGGAGUUCUACAGUCCGACGAUCGUGCAGGUACUGAGUGUGGCUUGUGGUCUGUCCUGGGUUAGAGUUGUUAAUAUCACGGAACAUACCAUCUAGAACGUUCCAGUCUGCCUGACUACCUUCAUUCCCAAUGGAGAAGAAAUCCAACAGAGGAUUGAGCAUCA
B17: chr12:111867003:111867004:+_ENSMUSG00000018707_ENSMUST00000018851|mus_hu|FALSE|FALSE (ssRNA)
RNA: GGGAGUUCUACAGUCCGACGAUCCACCAGCAUAUUUAUCUUCAUGUAACCUUUCAGAAGCCUCUGAACAAACUCAUAGGACGCAUACUGUCGCAACCGGGCAGGGAAGCUUUUCAGCUGGUUCAGGAGGGCAUCCAAAUUUUGCAACAGAGGAUUGAGCAUCA
B18: chr18:32579733:32579734:+_ENSMUSG00000024381_ENSMUST00000025239|mus_mus|motif|central (ssRNA)
RNA: GGGAGUUCUACAGUCCGACGAUCUUUAUGGAAGUUUUCCUCCAGACCCGCGAUGCUCUGGAACGUGUUGACAUAGAAACCGGCACGGCUGUUCCACAGGGAUGGCAGCUCCUCCUGCAGAUCCACGUUCAUCUCCUCGAACACCAACAGAGGAUUGAGCAUCA
B19: chr8:27055589:27055590:-_ENSMUSG00000037260_ENSMUST00000037609|mus_hu|FALSE|FALSE (ssRNA)
RNA: GGGAGUUCUACAGUCCGACGAUCUUCCCUUUAACAAAGGCUGCUUCAGUCCUCCCUGCAGGCCUACUAGAGUCUUCCAGCAGCACAUCUCAGUGGGAGCCAUCAGAUUUUCCAAAAAAUCUUCUUUCUAUAGAGGAUGUAGGCCAACAGAGGAUUGAGCAUCA
B20: chr16:94690093:94690094:+_ENSMUSG00000040785_ENSMUST00000117648|mus_hu|mus_mus_mus_hu_True|28_38 (ssRNA)
RNA: GGGAGUUCUACAGUCCGACGAUCGGGCUGGGAUGACGGACACACAGCCUCGAUUCCAGGGGGAAAAAGUCUUAGUCGAUACUAAUUAAAAAGUGUUUUUAUAAUUGAUUACCAAAAUUACAUCUAUAAAAGAUGAAAAGCAAACAACAGAGGAUUGAGCAUCA
B21: chr12:16048344:16048345:+_ENSG00000023734_ENST00000419869|hu_hu|hu_hu_hu_mus_True|18_18 (ssRNA)
RNA: GGGAGUUCUACAGUCCGACGAUCAGAUCGUCCAUAAGUAAUAACCAAAAUCUCUCCUUCAGGAAUAUACUCCAUGCUGCUAACAGACAUAUUAAAAUUCAGAGAUUUCACUUCUGUCAUAGUAGCAUGAUCCCAGAGCCGAACCAACAGAGGAUUGAGCAUCA
B22: chr5:134191040:134191041:+_ENSG00000181904_ENST00000394976|hu_hu|motif|central (ssRNA)
RNA: GGGAGUUCUACAGUCCGACGAUCAAAAGCAGCAGUGCCACAGCCAUAACCAAGAUCGGCAAGACGGGAUAGAGCUUUAAUGCGGCCUGGAGGUCUGCCUGGGCUGACUUUGUAUCCCGCAGCUUUAGUUGUCCCCAAAGGUCUCAACAGAGGAUUGAGCAUCA

What follows are binders tested against T1, UNK ZnF1-3 (human, UniProt Q9C0B0 31-174) (assay: nsRBNS (natural sequence RNA bind-n-seq); RBNS binding buffer (assumed for nsRBNS): 25 mM Tris pH 7.5, 150 mM KCl, 3 mM MgCl2, 0.01% Triton X-100, 500 ug/ml BSA, 20 U/ml SUPERase-In, 4 C; UNK is unkempt and MSI1 is Musashi-1; names of the RNAs are library labels; protein concentration not given here; high values mean tight binding).
T1 sequence: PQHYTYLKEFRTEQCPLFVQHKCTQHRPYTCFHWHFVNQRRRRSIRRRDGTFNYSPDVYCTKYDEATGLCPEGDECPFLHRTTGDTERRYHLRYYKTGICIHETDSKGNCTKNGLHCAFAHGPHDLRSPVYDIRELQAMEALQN
With B1 the binding signal was 1.62 enrichment R. In the case of B2, the binding signal is reported as 1.61 enrichment R. B3 showed a binding signal of 0.901 enrichment R. Work on B4 yielded a binding signal of 0.896 enrichment R. Work on B5 yielded a binding signal of 1 enrichment R. Work on B6 yielded a binding signal of 0.807 enrichment R. In the case of B7, the binding signal is reported as 1.5 enrichment R. Work on B8 yielded a binding signal of 0.744 enrichment R. B9 showed a binding signal of 1.16 enrichment R. Binder B10 has a binding signal of 1.18 enrichment R. B11 was tested, and the binding signal was 2.47 enrichment R. B12 gave a binding signal of 0.931 enrichment R. B13 was tested, and the binding signal was 2.85 enrichment R. B14 showed a binding signal of 1.32 enrichment R. B15 showed a binding signal of 0.628 enrichment R. In the case of B16, the binding signal is reported as 0.859 enrichment R. Work on B17 yielded a binding signal of 1.13 enrichment R. For B18, the binding signal was 0.625 enrichment R. B19 gave a binding signal of 1.28 enrichment R. In the case of B20, the binding signal is reported as 1.26 enrichment R. Work on B21 yielded a binding signal of 0.977 enrichment R. B22 showed a binding signal of 1.39 enrichment R.
